Source: PubChem BioAssay
Nrf2 activator = activates Nrf2 signaling. AREc32 ARE-luciferase reporter (MCF7-derived line), luminescence, 24 h. Potency, µM (series often up to 46.1 µM), usual class: activators. hit rate 0.31% among 410,000. AID 624171; further: nearly all actives have a fitted effect of over 65% in size
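Nrf2 activation is followed as ARE-luciferase induction in the AREc32 line after one day of compound treatment; luminescence is read with Steady-Glo.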
Nrf2 inh = Nrf2 pathway inhibition. A549 ARE-Fluc reporter, luciferase luminescence, 18-24 h. Potency, µM (doses to about 46 µM), usual class: inhibitors. hit rate 2.1% among 360,000; further: nearly all actives have a fitted effect of over 60% in size
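A549 ARE_Fluc cells, 5000/well, 5% FBS OPTI-MEM; compounds in dose-response, 18-24 h at 37 °C/5% CO2; CellTiter-Fluor viability read (Ex 405/Em 525), then BugLite luciferase luminescence = Nrf2 activity.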
12-LOX inh = inhibitors of human 12S-lipoxygenase ALOX12 | P18054 | purified 12hLO, xylenol orange hydroperoxide absorbance | Potency, µM (highest dose often 108 µM), usual class: inhibitors | hit rate 1.1% among 580,000
Target sequence (P18054 whole entry, looked up): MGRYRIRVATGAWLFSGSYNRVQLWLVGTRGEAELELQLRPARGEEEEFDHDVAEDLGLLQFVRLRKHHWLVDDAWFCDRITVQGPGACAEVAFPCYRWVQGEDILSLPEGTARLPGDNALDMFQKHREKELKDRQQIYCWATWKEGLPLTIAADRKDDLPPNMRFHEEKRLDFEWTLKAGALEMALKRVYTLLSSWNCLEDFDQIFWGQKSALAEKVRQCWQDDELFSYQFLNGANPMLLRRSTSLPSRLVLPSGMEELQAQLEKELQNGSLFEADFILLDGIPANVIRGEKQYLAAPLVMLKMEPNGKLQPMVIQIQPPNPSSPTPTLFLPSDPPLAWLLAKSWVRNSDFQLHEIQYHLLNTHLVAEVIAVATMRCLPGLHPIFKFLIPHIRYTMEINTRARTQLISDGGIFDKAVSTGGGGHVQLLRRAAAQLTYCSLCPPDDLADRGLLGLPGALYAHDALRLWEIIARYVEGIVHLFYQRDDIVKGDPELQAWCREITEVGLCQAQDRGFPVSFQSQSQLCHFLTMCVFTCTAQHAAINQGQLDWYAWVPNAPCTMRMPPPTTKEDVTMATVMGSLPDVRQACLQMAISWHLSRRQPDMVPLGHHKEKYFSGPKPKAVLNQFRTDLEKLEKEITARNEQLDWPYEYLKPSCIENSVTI
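Hydroperoxide product was detected by ferrous iron/xylenol orange as the 573 to 405 nm absorbance ratio. Arachidonic acid at 40 uM (final) was turned over for 30 min at room temperature by 150 nM human 12hLO, pH 7.0 Hepes buffer, after 15 min compound preincubation.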
A549 viability = A549 cytotoxicity, counter-screen for Nrf2 inhibitors | A549 ARE-Fluc cells, CellTiter-Fluor viability, 18-24 h | Potency, µM (titrated, usually from 46 µM), usual class: inhibitors | hit rate 0.16% among 390,000
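Cytotoxicity counterscreen: CellTiter-Fluor fluorescence was measured in A549 ARE_Fluc cells after 18-24 h of compound exposure in a concentration series. The subsequent BugLite luminescent read reports ARE-luciferase activity.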
LDHA inh = inhibitors of human lactate dehydrogenase A | P00338 | purified LDHA, NADH/diaphorase-resazurin fluorescence; active compounds read low | activity change, % (values are at about 110 or 230 µM) | hit rate 0.15% among 480,000; in the data active means activity change below about -30%; inconclusive means mostly about -25% to -30%
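Human LDH5 (2 nM) was incubated with 0.06 mM NADH and 0.2 mM pyruvate for 5 min at room temperature in Tris pH 7.4. Remaining NADH was coupled through diaphorase/resazurin, and resorufin fluorescence was read at 0 and 20 min.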
IDH1 R132H inh = blocks human mutant IDH1 R132H enzyme; O75874; IDH1-R132H enzyme, NADPH consumption, diaphorase/resazurin fluorescence; Potency, µM (top dose mostly 76.6 µM), hits mostly inhibitors; hit rate 0.093% among 390,000; AID 602179; further: nearly all actives have a fitted effect of over 65% in size
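IDH1-R132H (0.5 ug/mL) preincubated 30 min with compound, then NADPH (0.016 mM) and alpha-KG (2 mM) added; 80 min at RT, pH 7.5. Remaining NADPH coupled via diaphorase/resazurin to fluorescence (540/590 nm); concentration-response curves normalized to no-enzyme control.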
Numbers stand for hits; ! = not active in a repeat; [ ] = another dose, or the depositor's remark. An excerpt weighted towards active compounds, which were near 2.7% of everything screened. Unless noted, the call rests on the fitted dose curve; in most records, active means well fitted curve in the direction sought with a large enough effect; inconclusive means small, poorly fitted or top-dose-only effect, or another doubt; inactive means no such curve, though single readings can be large; an effect the other way counts as inactive or inconclusive.

For Cc1ccc(C(=O)NC(=S)Nc2ccccc2C(F)(F)F)cc1C the results were Nrf2 activator inactive, Nrf2 inh inactive, 12-LOX inh inconclusive, A549 viability inactive, LDHA inh inactive and IDH1 R132H inh inactive.
Screening O=C(Cn1cc(C(=O)c2ccccc2)c2ccccc21)NCc1ccccc1 returned 12-LOX inh inconclusive and LDHA inh -35.
Screening Fc1ccc(NC(=S)N/N=C/c2ccc(C(F)(F)F)cc2)c(F)c1 returned 12-LOX inh inactive and LDHA inh inactive.
COc1cccc(NC(=O)CSC2=C(C#N)C(c3ccc(C(C)C)cc3)C3=C(CCCC3=O)N2)c1 (stereo not drawn) was read as 12-LOX inh inactive and LDHA inh inactive.
For Cc1cc(C(=O)OCC(=O)Nc2ccccc2C(C)C)c2ccccc2n1 the results were 12-LOX inh inactive and LDHA inh -39.9.
N#Cc1c(N2CCN(C(=O)c3ccccc3)CC2)nc(-c2ccccc2)c2c1CCCC2 was read as Nrf2 activator inactive, Nrf2 inh inactive, 12-LOX inh inactive, A549 viability inconclusive, LDHA inh inactive and IDH1 R132H inh inactive.
Cc1nn(C)c(C)c1CC(=O)N1CCN(S(=O)(=O)c2c(C)noc2C)CC1 was read as 12-LOX inh inactive and LDHA inh inactive.
`COc1ccc(C(=O)c2c(C(F)(F)F)oc3c2C(=O)c2ccccc2C3=O)cc1` gave Nrf2 activator inactive, A549 viability 7.3µM, LDHA inh inactive and IDH1 R132H inh inactive.
For N#CC1=C(N)OC2=C(C(=O)CCC2)C1c1ccc(C#N)cc1 (stereo not drawn) the results were 12-LOX inh inactive and LDHA inh inactive.
`Cc1cc(C)nc(NNS(=O)(=O)c2ccc(Cl)cc2)n1` gave Nrf2 activator inactive, Nrf2 inh inactive, 12-LOX inh inconclusive, A549 viability inactive, LDHA inh inactive and IDH1 R132H inh inactive.
`COc1ccc(-c2nc(SCC(=O)N3CCCC3c3ccc4c(c3)OCCO4)n[nH]2)cc1` (stereo not drawn) gave 12-LOX inh inconclusive and LDHA inh inactive.
O=C(CCc1nc2ccccc2c(=O)[nH]1)N1CCN(c2ccc(F)cc2)CC1 was read as Nrf2 activator inactive, Nrf2 inh 16µM, 12-LOX inh inactive, A549 viability inactive, LDHA inh inactive and IDH1 R132H inh inactive.
Screening Cc1cc(NC(=O)CS(=O)(=O)c2cn(Cc3ccccc3Cl)c3ccccc23)no1 returned Nrf2 activator inactive, Nrf2 inh 26µM, 12-LOX inh inactive, A549 viability inactive[1.84 µM], LDHA inh inactive and IDH1 R132H inh inactive.
CCOc1ccc(CN2CCC3(Cc4ccccc4CNC3=O)C2)cc1 (stereo not drawn) was read as 12-LOX inh inactive[6.33 µM].
For CCOC(=O)C1=C(c2ccccc2)NC(SCC(=O)Nc2ccc(C)cc2)=C(C#N)C1c1ccco1 (stereo not drawn) the results were Nrf2 activator inactive, Nrf2 inh 20.6µM, 12-LOX inh inconclusive, A549 viability inactive[1.84 µM], LDHA inh inactive and IDH1 R132H inh inactive.
Cc1nn(Cc2c(Cl)cccc2Cl)c(C)c1NC(=O)c1sc2ccccc2c1Cl was read as Nrf2 activator inactive, Nrf2 inh inconclusive, 12-LOX inh inactive, A549 viability inactive, LDHA inh inactive and IDH1 R132H inh inactive.
`CNc1ncncc1-c1ccc(C(=O)N(C)C)cc1` gave 12-LOX inh 32µM.
`COCCn1c(CCC(=O)Nc2cc(F)ccc2C)nc2c1c(=O)[nH]c(=O)n2CC(C)C` gave 12-LOX inh inactive and LDHA inh inactive.
COc1cccc(C2c3c(-c4ccccc4O)n[nH]c3C(=O)N2Cc2cccnc2)c1 (stereo not drawn) was read as Nrf2 activator inactive, Nrf2 inh inactive, 12-LOX inh inactive, A549 viability inactive, LDHA inh inactive and IDH1 R132H inh inactive.
`CC(C)C[C@H](NC(=O)OC(C)(C)C)C(=O)N/N=C/C1=Cc2ccccc2OC1C` (stereo partly drawn) gave Nrf2 activator inactive, Nrf2 inh 21µM, 12-LOX inh inactive, A549 viability inconclusive, LDHA inh inactive and IDH1 R132H inh inactive.
Screening CCn1nc(C(=O)Nc2cccc(S(=O)(=O)N3CCCCC3)c2)c2ccccc2c1=O returned 12-LOX inh inactive and LDHA inh inactive.
CCOc1ccccc1N(CC(=O)NC1CCCC1)S(=O)(=O)c1ccc(C)cc1 was read as Nrf2 activator inactive, Nrf2 inh 15µM, 12-LOX inh inconclusive, A549 viability inactive, LDHA inh inactive and IDH1 R132H inh inactive.
COc1ccc(C2CC(=O)N(Cc3ccc(F)cc3)c3ccccc3S2)cc1OC (stereo not drawn) was read as Nrf2 activator inactive, Nrf2 inh inconclusive, 12-LOX inh inactive, A549 viability inactive, LDHA inh inactive and IDH1 R132H inh inactive.
Cc1cncn1CCc1nc2c3ccccc3nc(SCC(=O)Nc3ccc(F)cc3)n2n1 was read as Nrf2 activator inactive, 12-LOX inh inactive, A549 viability inactive, LDHA inh inactive and IDH1 R132H inh inactive.
Screening O=C(Nc1ccccc1)c1ccc(CSc2ccc(C(F)(F)F)cn2)cc1 returned 12-LOX inh inactive and LDHA inh inactive.
For CCOC(=O)CSc1nnc(NC(=O)CN2CCCCC2)s1 the results were Nrf2 activator inactive, Nrf2 inh inactive, 12-LOX inh 6.3µM, A549 viability inactive, LDHA inh inactive and IDH1 R132H inh inactive.
For Cc1cccc(NC(=O)CSc2nnc(NC(=O)CN3CCCCC3)s2)c1 the results were 12-LOX inh inactive.
Screening CCc1oc2ccccc2c1C(=O)c1cc(Br)c(O)c(Br)c1 returned Nrf2 activator inactive, Nrf2 inh inactive, 12-LOX inh 44.7µM!, A549 viability inactive, LDHA inh inactive and IDH1 R132H inh inactive.
`CCc1ccc2nc(N(CCN(C)C)C(=O)c3ccc4ncsc4c3)sc2c1` gave Nrf2 activator inactive, Nrf2 inh inconclusive, 12-LOX inh 35µM, A549 viability inactive, LDHA inh inactive and IDH1 R132H inh inactive.
Cc1ccc(C)c(N2CCN(CCCNC(=O)c3cnn(-c4ccccc4)c3C3CCN(C(=O)OC(C)(C)C)CC3)CC2)c1 was read as Nrf2 activator inactive, Nrf2 inh 18.4µM, 12-LOX inh inconclusive, A549 viability inconclusive, LDHA inh inactive and IDH1 R132H inh inactive.
`Cc1ccccc1CCNC(=O)c1[nH]c2ccccc2c1Cl` gave 12-LOX inh inactive and LDHA inh inactive.
Screening Nc1cc2c3c(cccc3c1)C(=O)N(CCN1CCCC1)C2=O returned Nrf2 activator inactive, Nrf2 inh 13µM, 12-LOX inh inactive, A549 viability inconclusive, LDHA inh inactive and IDH1 R132H inh inactive.
